According to PubChem BioAssay:
The source made the active and inactive calls.

Legend:
[1] = A549 cell viability effects, profiling panel, calcein-AM fluorescence, 48 h, basal (AID 1162); conditions: higher = more signal
[2] = adipocyte viability effects, profiling panel, cell-based, 3T3-L1 adipocytes, calcein-AM fluorescence, 48 h, basal (AID 1163); conditions: 3T3-L1 adipocytes viability, higher = more signal
[3] = HepG2 cell viability effects, profiling panel, calcein-AM fluorescence, 48 h, basal (AID 1164); conditions: higher = more signal
[4] = MM1S cell viability effects, profiling panel, calcein-AM fluorescence, 48 h, basal (AID 1165); conditions: higher = more signal;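 note: viability of MM1S multiple myeloma cells under basal unstimulated conditions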
[5] = basal RPMI8226 viability, no added stimulus, profiling panel, cell-based, calcein-AM fluorescence, 48 h, PK04 Diversity Set (AID 1166); conditions: RPMI8226 myeloma viability, higher = more signal;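 note: cells grown under basal conditions without added stimulus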
[6] = basal HepG2 mitochondrial membrane potential changes, profiling panel, cell-based, JC-1 fluorescence, 24 h, 100 nL compound (AID 1167); conditions: higher = more signal
[7] = basal 3T3-L1 adipocyte mitochondrial potential changes, profiling panel, cell-based, JC-1 fluorescence, 3T3-L1 adipocytes, 24 h, 100 nL compound (AID 1168); conditions: JC-1 mitochondrial fluorescence, higher = more signal, called active from +8 up or from −8 down
[8] = basal RPMI8226 mitochondrial membrane potential changes, profiling panel, cell-based, JC-1 fluorescence, 24 h, 100 nL compound (AID 1169); conditions: RPMI8226 myeloma, JC-1 mitochondrial potential fluorescence, higher = more signal
[9] = basal MM1S mitochondrial membrane potential changes, profiling panel, cell-based, JC-1 fluorescence, 24 h, 100 nL compound (AID 1170); conditions: higher = more signal
[10] = A549 lung cancer cell viability effects, profiling panel, resazurin fluorescence, 24 h, PK04 Diversity Set (AID 1171); conditions: higher = more signal, called active from +8 up or from −8 down
Note: test concentration not given here.

In the case of [N-]=[N+]=NCc1ccccc1[C@@H]1OC(c2ccc(OCCCO)cc2)=N[C@]1(Cc1ccccc1N=[N+]=[N-])C(=O)NCc1ccccc1, the z-score [1] is reported as 0.103, the z-score [2] is reported as 0.0085 and the z-score [3] is reported as -0.829. The z-score [4] was -0.466, the z-score [5] was 0.22 and the z-score [6] was 1.47. The z-score [7] was -0.385 (inactive), the z-score [8] was -0.749 and the z-score [9] was -1.37. For the same molecule, the z-score [10] was -0.234 (inactive).

Cc1ccc(F)cc1S(=O)(=O)N[C@@H]1CCN(Cc2ccc(-c3ccccc3)cc2)C1 showed a z-score [1] of -1.8, a z-score [2] of -1.3 and a z-score [3] of -4.73. The z-score [4] was -3.15, the z-score [5] was -4.09 and the z-score [6] was -1.82. The z-score [7] was -0.516 (inactive), the z-score [8] was -0.69 and the z-score [9] was -2.99. For the same molecule, the z-score [10] was -0.464 (inactive).

In the case of C=C(C(=O)CC[C@H](OC(C)=O)c1ccc(OCCO)cc1)C(C)C, the z-score [1] is reported as -0.809, the z-score [2] is reported as -0.38 and the z-score [3] is reported as -1.22. The z-score [4] was -0.984, the z-score [5] was -1.73 and the z-score [6] was -1.05. For the same molecule, the z-score [7] was -0.00642 (inactive), the z-score [8] was 0.364 and the z-score [9] was 0.19. For the same molecule, the z-score [10] was -0.358 (inactive).

COc1ccc(C(O)C2C=CC3C(=O)NC(=O)C3N2Nc2ccccn2)cc1OCc1ccccc1 (stereo not given) gave a z-score [1] of -1.11, a z-score [2] of 0.119 and a z-score [3] of 0.222. It also gave a z-score [4] of -0.042, a z-score [5] of -1.22 and a z-score [6] of -1. For the same molecule, the z-score [7] was -0.479 (inactive), the z-score [8] was -0.879 and the z-score [9] was 0.607. For the same molecule, the z-score [10] was -0.404 (inactive).

Molecule O=C1O[C@H](c2ccccc2)[C@H](c2ccccc2)N2[C@H]1[C@@H](C(=O)Nc1nc3ccccc3s1)[C@]1(C(=O)Nc3ccccc31)[C@H]2c1ccc(O)cc1 has a z-score [1] of -0.167, a z-score [2] of 0.657 and a z-score [3] of -1.99. It also gave a z-score [4] of -3.38, a z-score [5] of -4.51 and a z-score [6] of -3.78. The z-score [7] was 0.032 (inactive), the z-score [8] was -1.12 and the z-score [9] was -0.564. For the same molecule, the z-score [10] was -0.358 (inactive).

O=C/C=C/c1ccc(Cl)cc1 showed a z-score [1] of 1.04, a z-score [2] of -0.0776 and a z-score [3] of 0.265. It also gave a z-score [4] of -3.17, a z-score [5] of 0.45 and a z-score [6] of 1.32. The z-score [7] was -0.34 (inactive), the z-score [8] was -0.762 and the z-score [9] was -1.25. The z-score [10] was -0.835 (inactive).

For COCCOC(=O)N1C(=O)[C@@]2(c3cc(C#CCCO)ccc31)[C@H](C(=O)NC[C@H](O)c1ccccc1)[C@H]1C(=O)O[C@H](c3ccccc3)[C@H](c3ccccc3)N1[C@@H]2c1ccc(O)cc1, the z-score [1] was 0.292, the z-score [2] was 0.0669 and the z-score [3] was 0.289. For the same molecule, the z-score [4] was 0.715, the z-score [5] was 0.568 and the z-score [6] was 0.467. The z-score [7] was -0.734 (inactive), the z-score [8] was 0.571 and the z-score [9] was -0.446. The z-score [10] was 0.224 (inactive).

Work on O=C1c2ccccc2[C@@]2(Cc3ccccc3N(Cc3ccccc3)C2=O)[C@H](c2ccc(CO)cc2)N1C1CCCCC1 yielded a z-score [1] of -0.774, a z-score [2] of -0.752 and a z-score [3] of -0.466. It also gave a z-score [4] of -0.144, a z-score [5] of -0.977 and a z-score [6] of -0.689. The z-score [7] was 0.604 (inactive), the z-score [8] was -0.582 and the z-score [9] was -1.32. The z-score [10] was -0.022 (inactive).

Molecule Cc1ccc(S[C@]2(C(=O)NCCN3CCOCC3)CC(=O)N(Cc3cc(C(F)(F)F)cc(C(F)(F)F)c3)[C@@H]2c2ccc(CO)cc2I)cc1 has a z-score [1] of 0.356, a z-score [2] of 0.712 and a z-score [3] of -0.554. It also gave a z-score [4] of -2.1, a z-score [5] of -1.92 and a z-score [6] of -0.168. For the same molecule, the z-score [7] was -0.227 (inactive), the z-score [8] was -0.2 and the z-score [9] was -1.57. The z-score [10] was 0.36 (inactive).

COC(=O)C[C@H]1O[C@]2(C(=O)N(Cc3ccccc3)c3ccc(NC(C)=O)cc32)[C@@H](C)[C@@H]1[Si](C)(C)c1ccc(OC)cc1 gave a z-score [1] of -0.472, a z-score [2] of 1.73 and a z-score [3] of 0.425. It also gave a z-score [4] of 0.0926, a z-score [5] of -2.57 and a z-score [6] of 0.0504. For the same molecule, the z-score [7] was 1.73 (inactive), the z-score [8] was -0.0063 and the z-score [9] was 0.402. For the same molecule, the z-score [10] was -1.62 (inactive).

COC(=O)c1c(CC[C@@H](CO)NC(=O)N[C@@H](Cc2ccccc2)Cn2cc(C3(O)CCCCC3)nn2)oc(C(C)=O)c1C(=O)OC showed a z-score [1] of 0.548, a z-score [2] of 2.01 and a z-score [3] of -0.889. It also gave a z-score [4] of 0.513, a z-score [5] of -1.69 and a z-score [6] of 0.384. For the same molecule, the z-score [7] was 0.349 (inactive), the z-score [8] was -0.614 and the z-score [9] was -0.403. For the same molecule, the z-score [10] was 0.215 (inactive).

With C=CC(COC(C)=O)NS(=O)(=O)c1ccc(Br)cc1 (stereo not given) the z-score [1] was -0.0852, the z-score [2] was -0.13 and the z-score [3] was -0.239. The z-score [4] was 0.101, the z-score [5] was -0.453 and the z-score [6] was -0.642. The z-score [7] was -0.869 (inactive), the z-score [8] was 0.392 and the z-score [9] was 0.654. The z-score [10] was -0.283 (inactive).

Work on CC(C)C(O)C1C=CC2C(=O)N(c3ccccc3)C(=O)C2N1Nc1ccc(C#N)cc1 (stereo not given) yielded a z-score [1] of -0.777, a z-score [2] of -0.289 and a z-score [3] of -0.114. The z-score [4] was -0.0628, the z-score [5] was -1.15 and the z-score [6] was -0.421. For the same molecule, the z-score [7] was -1.47 (inactive), the z-score [8] was -0.775 and the z-score [9] was -0.44. For the same molecule, the z-score [10] was -0.796 (inactive).

For C=CCOC(=O)[C@@H]1[C@H]2C(=O)O[C@H](c3ccccc3)[C@H](c3ccccc3)N2[C@H](c2ccc(OCCOC(=O)[C@@H]3C[C@@H]4C(=O)NCC(=O)N4[C@@H]3c3cccc(OCCO)c3)cc2)[C@@]12C(=O)Nc1ccc(I)cc12, the z-score [1] was 0.0646, the z-score [2] was 0.904 and the z-score [3] was 0.646. It also gave a z-score [4] of -0.0922, a z-score [5] of 0.129 and a z-score [6] of -0.941. The z-score [7] was 1.47 (inactive), the z-score [8] was -0.446 and the z-score [9] was -1.08. For the same molecule, the z-score [10] was 0.0716 (inactive).

Work on O=C1[C@]2(CO)C=C(Br)[C@@H](C[C@@H]2c2ccccc2)[C@@]12CO2 yielded a z-score [1] of -0.425, a z-score [2] of 0.364 and a z-score [3] of -0.421. For the same molecule, the z-score [4] was -2.22, the z-score [5] was -2.68 and the z-score [6] was -1.66. The z-score [7] was -0.435 (inactive), the z-score [8] was 0.278 and the z-score [9] was -1.14. The z-score [10] was 0.359 (inactive).
